Only some compounds are listed: those with a hit (about 1.1% of all), similar ones and a draw of the others.
COUP-TFII inh: NR2F2 (human) inhibition, primary screen; 370,000 tested, 0.7% active; P24468; HEK293T NGFI-A luciferase reporter, luminescence; AID 686940; inhibition, % at 8.6 µM;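 active = inhibition above a per-plate cutoff, mean inhibition of test wells between control levels plus 3 SD, cut at about 38% in these data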;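 note: cells cotransfected with COUP-TFII expression vector driving the NGFI-A reporter; 0% = median of COUP-TF2 test wells and 100% = reporter-only cells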
SRC2 inh: human SRC2 (NCOA2) inhibition; HEK293 GAL4-SRC2 luciferase reporter, luminescence; Q15596; inhibition, % at 9 µM; AID 651957; 370,000 tested, 0.17% active;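 active = inhibition above the mean inhibition of all tested compounds plus 3 SD, set per campaign, cut at about 52% in these data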;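 note: 0% = DMSO treated cells and 100% = cells given Gossypol at 36 µM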
SRC1 inh: inhibitors of human steroid receptor coactivator 1 (SRC1) | Q15788 | HEK293 GAL4-SRC1 luciferase reporter, luminescence | inhibition, % at 3.6 µM | 360,000 tested, 0.12% active | AID 588354;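 active = inhibition above the campaign mean plus 3 SD, with each screening campaign given its own cutoff, cut at about 60% in these data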;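 note: 0% = DMSO treated cells and 100% = gossypol at 36 µM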
NCOA3 inh: human NCOA3 inhibition; Q9Y6Q9; HEK293 GAL4-SRC3 luciferase reporter, luminescence; inhibition, % at 3.6 µM; 360,000 tested, 0.17% active;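 active = inhibition above a per-campaign cutoff, the mean of all compounds plus 3 SD, cut at about 60% in these data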;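 note: 0% = DMSO-treated cells and 100% = gossypol-treated cells at 36 µM; higher means less SRC3-driven luciferase light from the GAL4 reporter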
NR5A2 inv ag: NR5A2 inverse agonism in reporter assay; inhibition, % at 3.6 µM; AID 602396; HEK293T StAR-luciferase reporter, LRH-1 transfected, 24 h; 360,000 tested, 0.13% active;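 active = inhibition above the mean inhibition of all tested compounds plus 3 SD, cut at about 73% in these data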;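 note: 0% = DMSO wells and 100% = reporter-only cells lacking LRH-1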
GalR3 antag: human GalR3 antagonism. HEK293 GalR3-CNG cAMP membrane potential fluorescence; galR3 body fused to GalR1 C-terminus. inhibition, % at 3 µM. 360,000 tested, 0.44% active. O60755. AID 651719;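 active = inhibition above the screen-wide average plus 3 SD, cut at about 13% in these data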;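 note: forskolin and galanin both at EC90 stimulate the cells; cAMP rise reported by CNG channel membrane potential dye signal; 0% = forskolin plus galanin with DMSO and 100% = forskolin alone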
GalR3 conf: confirmation of human galanin receptor 3 antagonists; shares compounds with GalR3 antag; 1,600 tested, 59% active; inhibition, % at 3 µM; HEK293 GalR3 CNG cAMP biosensor, membrane potential fluorescence; galR3 fused to GalR1 carboxy tail; challenged with forskolin and galanin at EC90;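 active = inhibition above the primary screen's cutoff, the mean inhibition of all screened compounds plus 3 SD, cut at about 13% in these data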;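 note: 0% = forskolin plus galanin and 100% = forskolin alone with DMSO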
CNG parental: acts as nonspecific agonist in parental HEK-CNG cells | shares compounds with GalR3 antag | AID 652268 | HEK293-CNG parental cells, cAMP membrane potential fluorescence; normalised: DMSO wells 0%, forskolin wells 100% | 1,600 tested, 10% active | activation, % at 3 µM; in the data active = activation above about 1.3%
The depositor's hits bear a star; · = no result shown.

SMILES | COUP-TFII inh | SRC2 inh | SRC1 inh | NCOA3 inh | NR5A2 inv ag | GalR3 antag | GalR3 conf | CNG parental
COc1ccccc1C(=O)NC(=S)Nc1ccc(N2CCN(C(=O)c3ccco3)CC2)cc1 | 23 | 5 | 6 | -2 | -2 | -3 | · | ·
Fc1ccccc1CN(CCN1CCOCC1)C(=S)Nc1ccccc1Cl | 20 | 13 | -11 | 10 | 15 | 3 | · | ·
Nc1ncnc2c1ncn2[C@@H]1O[C@H](CNCc2ccc(-c3cc(C(F)(F)F)ccc3Cl)o2)[C@@H](O)[C@H]1O | -47 | -27 | -13 | -1 | -9 | 42* | 54* | 0
OCCC#Cc1ccc(CN2CCN(C3CCCCC3)C(CCO)C2)cc1 (stereo not drawn) | -4 | 21 | 10 | 13 | 22 | 13* | 0 | 0
Cc1cnc(C=O)c2cccc([N+](=O)[O-])c12 | -3 | 7 | -16 | -16 | 4 | 34* | 14* | 0
O=C(c1ccc(CSc2ccccc2)cc1)N1CCN(c2ccccc2)CC1 | 11 | 13 | -38 | 7 | -4 | -7 | · | ·
CCC(CC)NC(=O)CN(c1ccccc1OC)S(=O)(=O)c1cccs1 | -1 | -6 | 4 | -8 | -13 | 6 | · | ·
COC(=O)[C@]1(C)CCC[C@@]2(C)C3CC[C@]4(OC(C)=O)C[C@@]3(CCC21)CC4=O (stereo partly drawn) | 14 | 18 | -12 | 9 | 8 | -4 | · | ·
Cc1cc(C)c2cc(C#N)c(NCCNC(=O)c3ccccc3)nc2c1 | 4 | 6 | · | · | -29 | -8 | · | ·
COC(=O)C1=C(C)NC2=C(C(=O)CCC2)C1c1cn(Cc2ccc(Cl)cc2Cl)nc1-c1ccccc1 (stereo not drawn) | 9 | -25 | -2 | -8 | -6 | 37* | 50* | 0
O=C(COn1nnc2ccc(C(F)(F)F)cc21)Nc1c(Cl)cccc1Cl | 21 | 14 | 5 | 20 | -7 | 15* | 6 | 0
CCCNC(=O)C12CCC(C)(c3nc4cc(C)c(C)cc4nc31)C2(C)C (stereo not drawn) | 16 | 4 | -7 | 16 | 10 | 16* | 4 | 0
O=S(=O)(c1ccc(Cl)cc1)N1CCN(S(=O)(=O)N2CCCCCC2)CC1 | -20 | -12 | -18 | 7 | -9 | 16* | 3 | 0
COc1ccc(N2C(=O)CC(NCc3ccc(F)cc3)C2=O)cc1 (stereo not drawn) | -22 | 12 | -18 | 2 | -1 | 15* | 14* | 0
CC(=O)N1C=CN(C(C)=O)C(c2cn(C)c3ccccc23)C1c1cn(C)c2ccccc12 (stereo not drawn) | 0 | 0 | -1 | -1 | -7 | -10 | · | ·
NC(=O)c1sc(=S)n2c1[nH]c(=O)c1sccc12 | -10 | -3 | 1 | 0 | 24 | 67* | -3 | 1
Cc1nc2ccccc2c(=O)n1-c1ccc(NS(=O)(=O)c2ccccc2)cc1 | 20 | 10 | 22 | 8 | 8 | -3 | · | ·
CC(C)CCOc1ccc(C2(C)NC(=O)N(CN3CCOCC3)C2=O)cc1 (stereo not drawn) | · | · | 9 | -8 | -1 | · | · | ·
Cc1cc(OCC(=O)Nc2ccncc2)c(C)cc1Br | 16 | 11 | -3 | -2 | 16 | 77* | 117* | 0
O=C(CN1C(=O)C2CC=C(Cl)CC2C1=O)N1CCOCC1 (stereo not drawn) | 8 | 12 | 4 | -6 | -22 | -3 | · | ·
S=C(Nc1ccccc1)Nc1ccccn1 | 1 | -15 | -11 | -32 | -8 | -8 | · | ·
O=C(Nc1ncccc1O)c1cccc(S(=O)(=O)N2CCN(c3ccc(F)cc3)CC2)c1 | 1 | -4 | -19 | 17 | -18 | -5 | · | ·
CC(C)(C)C(=O)NC(=S)NNC(=O)c1ccc(Cl)cc1Cl | -13 | 19 | 14 | 2 | 1 | 16* | 13* | 0
O=C(O)Cc1csc(-c2cccc(F)c2)n1 | 11 | -31 | -1 | -30 | 15 | · | 0 | 0
